“And” between values parts separate entries of the source, which are not always exact repeats. Equal values may be shown once. For part of these data: Results with a measured potency or affinity are listed apart. A structure can be active in one record and inactive in another. The source made the active and inactive calls. Unless noted, the rule behind the calls is not given here.
How the values were obtained:
[1] = antimalarial activity against Dd2 strain (AID 2302;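 active = growth inhibition above 50% at the single 2 µM test dose, taken to imply half-maximal potency below 2 µM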;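 note: 0% = DMSO untreated growth and 100% = chloroquine plus artemisinin killed control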); conditions: P. falciparum Dd2 in RBCs, LDH growth readout, 72 h; at 2 µM; stronger effect = higher value
[2] = human hepatoma cell viability loss – ATP luminescence, cytotoxicity control for P. falciparum antimalarial project, primary screen (AID 2303;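 active = inhibition above 50%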;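 note: 0% = DMSO wells and 100% = digitonin-killed cells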); conditions: HepG2 viability, 24-48 h, at 10 µM, stronger effect = higher value
[3] = molecular target: L-lactate dehydrogenase (Plasmodium falciparum (isolate CDC / Honduras)) (UniProt Q27743); assay: PfLDH activity inhibition – cell lysate, 3D7 strain, counter-screen for P. falciparum growth inhibition project (AID 2304);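 note: 0% = vehicle and 100% = reference inhibitor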; conditions: P. falciparum 3D7 crude extract, LDH APAD/NBT absorbance; at 2 µM; stronger effect = higher value
L-lactate dehydrogenase (Plasmodium falciparum (isolate CDC / Honduras)), sequence (Q27743 whole entry, looked up): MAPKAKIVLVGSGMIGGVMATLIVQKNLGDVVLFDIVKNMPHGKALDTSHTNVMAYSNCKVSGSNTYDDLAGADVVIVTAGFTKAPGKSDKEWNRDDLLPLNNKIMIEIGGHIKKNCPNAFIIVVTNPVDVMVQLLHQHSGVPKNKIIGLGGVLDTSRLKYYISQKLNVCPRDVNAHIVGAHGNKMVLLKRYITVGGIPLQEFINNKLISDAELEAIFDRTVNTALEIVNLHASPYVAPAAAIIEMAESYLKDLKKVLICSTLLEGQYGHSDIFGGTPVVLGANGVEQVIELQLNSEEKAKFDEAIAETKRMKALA

[4] = inhibition of 3D7 malaria parasite growth – strain 3D7 (AID 2306);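 note: 0% = DMSO wells and 100% = chloroquine plus artemisinin control wells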; conditions: P. falciparum 3D7 erythrocytic growth, LDH absorbance, 72 h; at 2 µM; stronger effect = higher value
[5] = molecular target: Calcium-dependent protein kinase 1 (Plasmodium falciparum (isolate 3D7)) (UniProt P62344); assay: PfCDPK1 kinase inhibitors, biochemical, TCAMS library (AID 1159585; cut-off not given, nearly all actives have IC50 up to about 0.98 µM;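 note: inhibitors leave more ATP so luminescence rises with inhibition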); conditions: recombinant PfCDPK1, Kinase-Glo ATP depletion luminescence
Calcium-dependent protein kinase 1 (Plasmodium falciparum (isolate 3D7)), sequence (P62344 whole entry, looked up): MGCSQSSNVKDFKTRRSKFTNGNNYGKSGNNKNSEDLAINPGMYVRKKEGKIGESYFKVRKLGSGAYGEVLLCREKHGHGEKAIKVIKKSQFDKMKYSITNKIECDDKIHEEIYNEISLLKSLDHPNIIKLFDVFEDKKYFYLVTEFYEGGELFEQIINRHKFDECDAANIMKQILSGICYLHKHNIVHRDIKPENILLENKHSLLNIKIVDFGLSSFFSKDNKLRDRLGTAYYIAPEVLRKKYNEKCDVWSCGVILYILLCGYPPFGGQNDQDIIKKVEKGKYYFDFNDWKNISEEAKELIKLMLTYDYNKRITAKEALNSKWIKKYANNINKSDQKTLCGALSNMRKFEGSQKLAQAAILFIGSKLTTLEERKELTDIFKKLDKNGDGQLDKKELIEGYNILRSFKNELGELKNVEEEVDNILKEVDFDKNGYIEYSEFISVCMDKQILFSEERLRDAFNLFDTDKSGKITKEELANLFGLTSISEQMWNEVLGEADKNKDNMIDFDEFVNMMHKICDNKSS

[6] = molecular target: Plasmodium falciparum protein kinase 6 (PK6, PF3D7_1337100) (UniProt Q8IDW1); assay: PfPK6 kinase inhibitors, biochemical, TCAMS library (AID 1159586); conditions: recombinant PfPK6, Kinase-Glo ATP depletion luminescence
Plasmodium falciparum protein kinase 6 (PK6, PF3D7_1337100), sequence (Q8IDW1 1-305): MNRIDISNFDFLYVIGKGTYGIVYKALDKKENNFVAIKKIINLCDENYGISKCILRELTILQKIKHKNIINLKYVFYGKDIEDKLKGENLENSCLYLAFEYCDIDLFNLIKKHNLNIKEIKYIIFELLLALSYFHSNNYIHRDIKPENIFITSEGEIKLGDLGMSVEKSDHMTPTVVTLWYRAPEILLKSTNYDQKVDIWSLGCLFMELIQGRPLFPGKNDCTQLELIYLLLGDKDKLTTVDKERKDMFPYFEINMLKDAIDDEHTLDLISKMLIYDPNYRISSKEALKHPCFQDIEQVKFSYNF

[7] = molecular target: Protein kinase 7 (PK7), Plasmodium falciparum 3D7 (PF3D7_0213400) (UniProt Q7YTF7); assay: inhibition of Plasmodium PK7 catalytic activity – biochemical, TCAMS antimalarial set, Kinase-Glo luminescence (AID 1159587); conditions: recombinant PfPK7, Kinase-Glo ATP depletion luminescence
Protein kinase 7 (PK7), Plasmodium falciparum 3D7 (PF3D7_0213400), sequence (Q7YTF7 1-343): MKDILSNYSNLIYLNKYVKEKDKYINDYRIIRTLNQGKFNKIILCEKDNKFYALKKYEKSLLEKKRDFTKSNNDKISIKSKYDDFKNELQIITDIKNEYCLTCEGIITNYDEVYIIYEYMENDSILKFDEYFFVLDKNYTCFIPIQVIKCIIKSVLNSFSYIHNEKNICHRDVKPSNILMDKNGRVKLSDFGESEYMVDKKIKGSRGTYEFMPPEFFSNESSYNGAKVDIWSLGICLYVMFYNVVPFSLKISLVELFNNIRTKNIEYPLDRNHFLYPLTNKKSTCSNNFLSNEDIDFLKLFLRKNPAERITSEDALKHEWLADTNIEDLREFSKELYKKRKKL

[8] = molecular target: Calcium-dependent protein kinase 4 (Plasmodium falciparum (isolate 3D7)) (UniProt Q8IBS5); assay: PfCDPK4 kinase inhibitors, biochemical, TCAMS library (AID 1159588; cut-off not given, nearly all actives have IC50 up to about 0.91 µM); conditions: recombinant PfCDPK4, Kinase-Glo ATP depletion luminescence
Calcium-dependent protein kinase 4 (Plasmodium falciparum (isolate 3D7)), sequence (Q8IBS5 whole entry, looked up): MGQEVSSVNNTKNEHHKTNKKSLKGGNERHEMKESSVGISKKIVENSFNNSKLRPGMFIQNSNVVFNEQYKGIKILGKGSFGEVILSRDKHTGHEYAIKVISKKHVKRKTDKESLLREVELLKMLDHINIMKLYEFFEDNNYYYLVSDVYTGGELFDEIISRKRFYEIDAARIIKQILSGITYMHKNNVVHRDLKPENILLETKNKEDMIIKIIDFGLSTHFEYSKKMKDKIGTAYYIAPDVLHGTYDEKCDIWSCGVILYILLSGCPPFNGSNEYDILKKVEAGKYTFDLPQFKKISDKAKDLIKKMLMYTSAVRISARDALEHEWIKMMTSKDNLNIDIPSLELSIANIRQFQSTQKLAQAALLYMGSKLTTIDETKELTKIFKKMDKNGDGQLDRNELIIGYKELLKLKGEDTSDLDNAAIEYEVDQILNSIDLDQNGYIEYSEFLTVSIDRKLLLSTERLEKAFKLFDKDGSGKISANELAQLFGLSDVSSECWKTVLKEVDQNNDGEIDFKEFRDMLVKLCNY

Row | SMILES | growth inhibition [1] | inhibition [2] | inhibition [3] | growth inhibition [4] | outcome [5] | outcome [6] | outcome [7] | outcome [8]
1 | O=C(c1ccc(Cl)cc1)N1CCOC(CCN2CCC(c3ccccc3)CC2)(c2ccc(Cl)c(Cl)c2)C1 (centres undefined) | 68% (active) | 19% (inactive) | 3% (inactive) | 98% (active) | inactive | inactive | inactive | inactive
2 | Cc1cc(CNCCCCCCCNCc2cccc([N+](=O)[O-])c2)ccc1O | -5% (inactive) | 6% (inactive) | -1% (inactive) | 100% (active) | inactive | inactive | inactive | inactive
3 | CC(C)CNCc1cccc(-c2cccc(CNCCCN3CCN(C)CC3)c2)c1 | 7% (inactive) | 5% (inactive) | 1% (inactive) | 88% (active) | inactive | inactive | inactive | inactive
4 | COc1cc(F)c2ncc(Cl)c([C@H](O)CN3CCC(NCc4cc5c(cn4)OCCO5)CC3)c2c1 | 49% (inactive) | 10% (inactive) | 4% (inactive) | 102% (active) | inactive | inactive | inactive | inactive
5 | CC(=O)N1N=C(c2ccc(Cl)cc2)Sc2c1nc(C1CCCCC1)n2C(C)=O | 67% (active) | 1% (inactive) | -1% (inactive) | 103% (active) | inactive | inactive | inactive | inactive
6 | NC1=NC(c2ccccc2)(c2ccccc2)C(=O)N1CC1CCC1 | 74% (active) | 17% (inactive) | 3% (inactive) | 96% (active) | inactive | inactive | inactive | inactive
7 | O=C(Nc1ccc(Cn2ncc(N3CCCNCC3)c(Cl)c2=O)cc1)Nc1ccc(-c2ccccc2)cc1 | 41% (inactive) and 51% (active) | 12% (inactive) and 10% (inactive) | -2% (inactive) and 8% (inactive) | 93% (active) | inactive | inactive | inactive | inactive
8 | Clc1ccc2c(NN=Cc3cccnc3)ccnc2c1 | 86% (active) | -9% (inactive) | 3% (inactive) | 100% (active) | inactive | inactive | inactive | inactive
9 | COc1ccc(C(C(=O)NC2CCN(C[C@H](O)c3ccnc4ccc(OC)cc34)CC2)N2CCN(Cc3ccccc3)CC2)cc1 (some centres undefined) | 72% (active) | 18% (inactive) | -9% (inactive) | 100% (active) | inactive | inactive | inactive | inactive
10 | COc1ccc(NC(=O)NC2CCN(CCCOc3ccnc4cc(Cl)ccc34)C2)cc1OC (centres undefined) | 16% (inactive) | 6% (inactive) | 1% (inactive) | 90% (active) | inactive | inactive | inactive | inactive
11 | CC(C)Oc1ccc2c(c1)OC(c1ccccc1)(C(F)(F)F)NC2=O (centres undefined) | 98% (active) | -6% (inactive) | -2% (inactive) | 101% (active) | inactive | inactive | inactive | inactive
12 | c1ccc(CN2CCC(NCc3ccc(-c4ccc(CNC5CCCC5)cc4)cc3)CC2)cc1 | 98% (active) | 24% (inactive) | -4% (inactive) | 101% (active) | inactive | inactive | inactive | inactive
13 | CN(C)C(=O)C(CC(=O)NCc1ccccc1Cl)N(C)C (centres undefined) (tested in a mixture with another compound) | 2% (inactive) | 7% (inactive) | -3% (inactive) | 96% (active) | inactive | inactive | inactive | inactive
14 | N#CC(CC(=O)c1ccc(Cl)cc1)c1cccc(F)c1 (centres undefined) | 4% (inactive) | 5% (inactive) | 4% (inactive) | 97% (active) | inactive | inactive | inactive | inactive
15 | CCC(CC(NCCCCNC(=O)c1ccc(NC(=O)c2ccc(Cl)cc2)cc1)c1ccccc1)c1ccccc1OC (centres undefined) | 76% (active) and 56% (active) | 23% (inactive) and 10% (inactive) | -1% (inactive) and 1% (inactive) | 100% (active) and 89% (active) | inactive | inactive | inactive | inactive
16 | COc1ccc(NC(=O)C2CCN(CCCCCNC(=O)/C=C/c3ccc(Cl)c(Cl)c3)CC2)cc1 | -4% (inactive) | 26% (inactive) | 6% (inactive) | 98% (active) | inactive | inactive | inactive | inactive
17 | Cc1noc(C)c1-c1ccc2c(Nc3ccccc3C(C)(C)C)c(C(=O)NCc3ccc(OC(C)C)cc3)cnc2c1 | 98% (active) | -3% (inactive) | 0% (inactive) | 100% (active) | inactive | inactive | inactive | inactive

Row | SMILES | growth inhibition [1] | inhibition [2] | inhibition [3] | growth inhibition [4] | outcome [5] | outcome [6] | outcome [7] | outcome [8]
18 | CCOC(=O)C(C)(C)Oc1ccc(C(=C2CC(C)(C)CC(C)(C)C2)c2ccc(O)cc2)cc1 | 78% (active) | -3% (inactive) | 1% (inactive) | 92% (active) | inactive | inactive | inactive | inactive
19 | COc1ccc2nccc([C@@H](O)CN3CCC(NCc4ccc5nnsc5c4)CC3)c2c1 | 0% (inactive) | 16% (inactive) | 5% (inactive) | 99% (active) | inactive | inactive | inactive | inactive
20 | COc1ccc(Cl)cc1N1CCN(CCCNC(=O)c2ccc(-c3nc4cc5ccccc5cc4[nH]3)c(F)c2)CC1 | 62% (active) | 12% (inactive) | -3% (inactive) | 99% (active) | inactive | inactive | inactive | inactive
21 | CN1CCN(Cc2ccc(-c3cc4nccc(Nc5ccc(Oc6ccccc6)cc5)c4cc3Cl)o2)CC1 | 99% (active) | 3% (inactive) | -5% (inactive) | 100% (active) | inactive | inactive | inactive | inactive
22 | COc1ccc2ncc(F)c(C(O)CN3CCC(NCc4ccc5c(n4)NC(=O)CO5)CC3)c2c1 (centres undefined) | 51% (active) and 88% (active) | 6% (inactive) and 51% (active) | 3% (inactive) and -2% (inactive) | 99% (active) and 100% (active) | inactive | inactive | inactive | inactive
23 | CC(=O)Nc1ccc(OCCN(Cc2ccccc2C(F)(F)F)c2ccc(C#N)c(C(F)(F)F)c2)cc1 | 81% (active) | 8% (inactive) | 0% (inactive) | 101% (active) | inactive | inactive | inactive | inactive
24 | CCNc1cc(C(=O)N[C@@H](Cc2ccc(F)c(F)c2)[C@H](O)CNCc2cccc(OC)c2)cc(N2CCCCS2(=O)=O)c1 | 85% (active) | 4% (inactive) | -7% (inactive) | 99% (active) | inactive | inactive | inactive | inactive
25 | COc1ccc2nccc([C@@H](O)CN3CCC(NCc4ccc5c(c4)nnn5C(C)C)CC3)c2c1 | 40% (inactive) | 15% (inactive) | 0% (inactive) | 100% (active) | inactive | inactive | inactive | inactive
26 | CC(C)(C)CN1C(=O)C(c2ccccc2)(c2ccccc2)N=C1N | 94% (active) | 32% (inactive) | 1% (inactive) | 98% (active) | inactive | inactive | inactive | inactive
27 | O=C(CCCCCNC(=O)c1ccc(O)c(-c2ccc(Cl)c(Cl)c2)c1)NCCN1CCCCC1 | 1% (inactive) | -4% (inactive) | 0% (inactive) | 93% (active) | inactive | inactive | inactive | inactive
28 | Cc1cc(=O)c(-c2ccc(Oc3cccc(C(F)(F)F)c3)cc2)c(C)[nH]1 | 95% (active) and 97% (active) | 8% (inactive) and 14% (inactive) | -2% (inactive) and -1% (inactive) | 96% (active) and 97% (active) | inactive | inactive | inactive | inactive
29 | O=C(Nc1ccc(-c2cccc(-c3nc4ccc(C(F)(F)F)cc4[nH]3)c2)cc1)c1cccnc1 | 24% (inactive) | 74% (active) | -5% (inactive) | 100% (active) | inactive | inactive | inactive | inactive
30 | CC(C)C1CCc2nc(N)nc(N)c2C1 (centres undefined) | -2% (inactive) | 70% (active) | -5% (inactive) | 95% (active) | inactive | inactive | inactive | inactive
31 | Cc1ccc(CN2CCN(Cc3cccc(NC(=O)c4cccs4)c3)CC2)cc1C | 68% (active) | 41% (inactive) | 2% (inactive) | 96% (active) | inactive | inactive | inactive | inactive
32 | CC(=O)N/N=C/[C@H](CCc1ccccc1)NC(=O)[C@H](CC(C)C)NC(=O)c1ccc(OCCN2CCOCC2)cc1 | 87% (active) | 4% (inactive) | -9% (inactive) | 96% (active) | inactive | inactive | inactive | inactive
33 | COc1ccc(Cl)cc1S(=O)(=O)Nc1cccc(CCN2CCC(N3CCCCC3)CC2)c1 | 9% (inactive) | 33% (inactive) | 4% (inactive) | 101% (active) | inactive | inactive | inactive | inactive

— PubChem BioAssay
